{"source": "PubChem BioAssay", "note": "The source made the active and inactive calls.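 The calls were made as follows, unless noted: active = viability loss from added drug above about 55%, and viability with drug at most 40%, in both replicates (limit read from the data, passing the limit was not always enough); inconclusive = both conditions met in only one replicate; inactive = neither replicate meets both conditions.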"}
{"test": "H69AR cell proliferation blockers – human, duplicate replicates, primary screen (AID 580;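 active = viability at or under a set limit in both replicates, limit being median viability minus 3 SD, cut at about 48% in these data, passing the limit was not always enough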;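 also: 100% = mean luminescence of untreated wells and 0% = no signal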)", "settings": "H69AR lung tumor cells viability, ATP luminescence, 72 h; at 10 µM; stronger effect = lower value"}
{"smiles": "CCOC(=O)N1CCC(NC(=O)CCc2c(C)nc3c(c(C)nn3C(C)(C)C)c2C)CC1", "viability": "85.1% (inactive)"}
{"smiles": "Cc1cc2nc(C3CCN(CC4COc5ccccc5O4)CC3)[nH]c2cc1C", "note": "(stereo not given)", "viability": "77.8% (inactive)"}
{"smiles": "CNC(=O)Nc1cccc(C(F)(F)F)c1", "viability": "93.6% (inactive)"}
{"smiles": "COc1ccccc1C1CC(c2ccc(C)cc2)Nc2ncnn21", "note": "(stereo not given)", "viability": "102% (inactive)"}
{"smiles": "CCCn1c2ccccc2c2nnc(SCC(=O)OCC)nc21", "viability": "91.2% (inactive)"}
{"smiles": "Cc1nnc2ccc(N3CCN(c4cccc(C(F)(F)F)c4)CC3)nn12", "viability": "80.3% (inactive)"}
{"smiles": "O=C(Cn1ccc2ccccc2c1=O)NCCC(=O)NC1CCN(Cc2ccccc2)CC1", "viability": "100% (inactive)"}
{"smiles": "Cc1nc(SCC(=O)Nc2ccccc2C(F)(F)F)c2c(=O)n(C)c(=O)n(C)c2n1", "viability": "74% (inactive)"}
{"smiles": "CCOC(=O)N1CCC(NC(=O)CSCc2nc(-c3cccc(OC)c3)oc2C)CC1", "viability": "106% (inactive)"}
{"smiles": "COc1cc(C(=O)N2CCC(c3nc(-c4cccnc4)no3)CC2)cc(OC)c1OC", "viability": "93.9% (inactive)"}
{"smiles": "O=C(Nc1ccc2c(c1)OCCO2)c1ccco1", "viability": "86.5% (inactive)"}
{"smiles": "CCOC(=O)c1cnc(-n2nc(C)cc2C)nc1Nc1cccc(C(C)=O)c1", "viability": "88% (inactive)"}
{"smiles": "O=c1[nH]cnc2c1nc(SCc1ccccc1)n2C1OC(CO)C(O)C1O", "note": "(stereo not given)", "viability": "101% (inactive)"}
{"smiles": "COc1ccc(CCn2c(-c3ccco3)nc3nc4ccccc4nc32)cc1", "viability": "25.6% (active)"}
{"smiles": "O=S(=O)(c1ccc(-c2csc(-c3cccnc3)n2)cc1)N1CCCCC1", "viability": "84.2% (inactive)"}
{"smiles": "CCCOc1nc(N)c(C#N)c(-c2ccccc2F)c1C#N", "viability": "89.7% (inactive)"}
{"smiles": "COc1cc(OC)c(OC)cc1CN(C)CCc1ccccn1", "viability": "86.9% (inactive)"}
{"smiles": "CCOC(=O)c1c(-c2cccs2)csc1NC(=O)CCCC(=O)O", "viability": "83.4% (inactive)"}
{"smiles": "Cc1cccc(-c2c3c(=O)n(C)c(=O)n(C)c3cn2-c2ccc(O)cc2)c1", "viability": "86.6% (inactive)"}
{"smiles": "CCN(C(=O)CCc1nc(-c2ccccc2F)no1)c1cc(OC)ccc1OC", "viability": "92.4% (inactive)"}
{"smiles": "CCc1nc(SCC(=O)Nc2nccs2)c2oc3ccccc3c2n1", "viability": "37.4% (active)"}
{"smiles": "Cc1c(C#N)sc2nc(-c3ccccc3)nc(N3CCCC3)c12", "viability": "77% (inactive)"}
{"smiles": "Cc1cccc(N=C2NC(=O)CS2)c1C", "viability": "91.9% (inactive)"}
{"smiles": "COCCNC(=O)c1ccc2c(c1)nc(C)n2-c1cccc(F)c1", "viability": "90.5% (inactive)"}
{"smiles": "CCOC(=O)c1[nH]c2ccc(C)cc2c1N=C(C)N(C)C", "viability": "97.7% (inactive)"}
{"smiles": "COc1ccc2nc(N3CCC(C)CC3)c(C#N)cc2c1", "viability": "26.8% (active)"}
{"smiles": "Cc1ccccc1NS(=O)(=O)c1cc(S(C)(=O)=O)ccc1Cl", "viability": "94.4% (inactive)"}
{"smiles": "Cc1cc(C)c2c(N)c(C(=O)N3CCN(c4ncccn4)CC3)sc2n1", "viability": "101% (inactive)"}
{"smiles": "Cc1cc(C)n2nc3nc(N4CCCCC4)nc(-c4ccco4)c3c2n1", "viability": "80.2% (inactive)"}
{"smiles": "O=C(O)c1cc(=O)cc(C(=O)O)[nH]1", "viability": "105% (inactive)"}
{"smiles": "COc1ccc(NC(C)=O)cc1NC(=O)CN1CCN(c2ccccn2)CC1", "viability": "85.6% (inactive)"}
{"smiles": "CCOC(=O)c1cccc(NC(=O)CS(=O)(=O)Cc2nc(-c3cccc(OC)c3)oc2C)c1", "viability": "85.3% (inactive)"}
{"smiles": "O=C(CCc1nc2ccccc2s1)OCC(=O)N1CCN(C(=O)c2ccco2)CC1", "viability": "90.5% (inactive)"}
{"smiles": "Cc1ccccc1CS(=O)(=O)Cc1ccc(C(=O)NCCCN2CCOCC2)o1", "viability": "98.2% (inactive)"}
{"smiles": "CCOC(=O)c1cccc(NC(=O)Cn2cnc3c2c(=O)n(C)c(=O)n3C)c1", "viability": "91.2% (inactive)"}
{"smiles": "O=C(Nc1ccon1)c1csc2c1CCCC2", "viability": "98.3% (inactive)"}
{"smiles": "CC(C)(C)n1ncc2c(=O)n(CC(=O)NCCc3ccccc3)cnc21", "viability": "90.9% (inactive)"}
{"smiles": "Cc1cccc2sc(NC(=O)CN(C)S(=O)(=O)c3cccs3)nc12", "viability": "92% (inactive)"}
{"smiles": "CCOC(=O)c1cccc(NC(=O)CSc2nnc(C3CCCCC3)n2C)c1", "viability": "91.3% (inactive)"}
{"smiles": "CCCc1nnc2n1N=C(c1ccc(OC)c(OC)c1)CS2", "viability": "69.9% (inactive)"}
{"test": "MRP1 drug-resistance reversers in H69AR cells – cell-based, doxorubicin co-treatment, pilot screen (AID 601)", "settings": "H69AR cells + 2 uM doxorubicin, CellTiter-Glo, 72 h; at 10 µM; stronger effect = higher value"}
{"smiles": "CCOC(=O)N1CCC(NC(=O)CCc2c(C)nc3c(c(C)nn3C(C)(C)C)c2C)CC1", "differential viability (reversal)": "1.25% (inactive)"}
{"smiles": "Cc1cc2nc(C3CCN(CC4COc5ccccc5O4)CC3)[nH]c2cc1C", "note": "(stereo not given)", "differential viability (reversal)": "22.7% (inactive)"}
{"smiles": "CNC(=O)Nc1cccc(C(F)(F)F)c1", "differential viability (reversal)": "-6.37% (inactive)"}
{"smiles": "COc1ccccc1C1CC(c2ccc(C)cc2)Nc2ncnn21", "note": "(stereo not given)", "differential viability (reversal)": "-16% (inactive)"}
{"smiles": "CCCn1c2ccccc2c2nnc(SCC(=O)OCC)nc21", "differential viability (reversal)": "11% (inactive)"}
{"smiles": "Cc1nnc2ccc(N3CCN(c4cccc(C(F)(F)F)c4)CC3)nn12", "differential viability (reversal)": "18.7% (inactive)"}
{"smiles": "O=C(Cn1ccc2ccccc2c1=O)NCCC(=O)NC1CCN(Cc2ccccc2)CC1", "differential viability (reversal)": "17.5% (inactive)"}
{"smiles": "Cc1nc(SCC(=O)Nc2ccccc2C(F)(F)F)c2c(=O)n(C)c(=O)n(C)c2n1", "differential viability (reversal)": "-2.32% (inactive)"}
{"smiles": "CCOC(=O)N1CCC(NC(=O)CSCc2nc(-c3cccc(OC)c3)oc2C)CC1", "differential viability (reversal)": "2.79% (inactive)"}
{"smiles": "COc1cc(C(=O)N2CCC(c3nc(-c4cccnc4)no3)CC2)cc(OC)c1OC", "differential viability (reversal)": "11.1% (inactive)"}
{"smiles": "O=C(Nc1ccc2c(c1)OCCO2)c1ccco1", "differential viability (reversal)": "6.8% (inactive)"}
{"smiles": "CCOC(=O)c1cnc(-n2nc(C)cc2C)nc1Nc1cccc(C(C)=O)c1", "differential viability (reversal)": "-9.45% (inactive)"}
{"smiles": "O=c1[nH]cnc2c1nc(SCc1ccccc1)n2C1OC(CO)C(O)C1O", "note": "(stereo not given)", "differential viability (reversal)": "8.52% (inactive)"}
{"smiles": "COc1ccc(CCn2c(-c3ccco3)nc3nc4ccccc4nc32)cc1", "differential viability (reversal)": "-29.9% (inactive)"}
{"smiles": "O=S(=O)(c1ccc(-c2csc(-c3cccnc3)n2)cc1)N1CCCCC1", "differential viability (reversal)": "1.22% (inactive)"}
{"smiles": "CCCOc1nc(N)c(C#N)c(-c2ccccc2F)c1C#N", "differential viability (reversal)": "29% (inactive)"}
{"smiles": "COc1cc(OC)c(OC)cc1CN(C)CCc1ccccn1", "differential viability (reversal)": "-4.87% (inactive)"}
{"smiles": "CCOC(=O)c1c(-c2cccs2)csc1NC(=O)CCCC(=O)O", "differential viability (reversal)": "1.06% (inactive)"}
{"smiles": "Cc1cccc(-c2c3c(=O)n(C)c(=O)n(C)c3cn2-c2ccc(O)cc2)c1", "differential viability (reversal)": "-6.51% (inactive)"}
{"smiles": "CCN(C(=O)CCc1nc(-c2ccccc2F)no1)c1cc(OC)ccc1OC", "differential viability (reversal)": "-2.4% (inactive)"}
{"smiles": "CCc1nc(SCC(=O)Nc2nccs2)c2oc3ccccc3c2n1", "differential viability (reversal)": "-5.17% (inactive)"}
{"smiles": "Cc1c(C#N)sc2nc(-c3ccccc3)nc(N3CCCC3)c12", "differential viability (reversal)": "-11.2% (inactive)"}
{"smiles": "Cc1cccc(N=C2NC(=O)CS2)c1C", "differential viability (reversal)": "3.6% (inactive)"}
{"smiles": "COCCNC(=O)c1ccc2c(c1)nc(C)n2-c1cccc(F)c1", "differential viability (reversal)": "-0.17% (inactive)"}
{"smiles": "CCOC(=O)c1[nH]c2ccc(C)cc2c1N=C(C)N(C)C", "differential viability (reversal)": "6.32% (inactive)"}
{"smiles": "COc1ccc2nc(N3CCC(C)CC3)c(C#N)cc2c1", "differential viability (reversal)": "3.77% (inactive)"}
{"smiles": "Cc1ccccc1NS(=O)(=O)c1cc(S(C)(=O)=O)ccc1Cl", "differential viability (reversal)": "3.12% (inactive)"}
{"smiles": "Cc1cc(C)c2c(N)c(C(=O)N3CCN(c4ncccn4)CC3)sc2n1", "differential viability (reversal)": "0.855% (inactive)"}
{"smiles": "Cc1cc(C)n2nc3nc(N4CCCCC4)nc(-c4ccco4)c3c2n1", "differential viability (reversal)": "-2.63% (inactive)"}
{"smiles": "O=C(O)c1cc(=O)cc(C(=O)O)[nH]1", "differential viability (reversal)": "12.5% (inactive)"}
{"smiles": "COc1ccc(NC(C)=O)cc1NC(=O)CN1CCN(c2ccccn2)CC1", "differential viability (reversal)": "5.82% (inactive)"}
{"smiles": "CCOC(=O)c1cccc(NC(=O)CS(=O)(=O)Cc2nc(-c3cccc(OC)c3)oc2C)c1", "differential viability (reversal)": "-7.47% (inactive)"}
{"smiles": "O=C(CCc1nc2ccccc2s1)OCC(=O)N1CCN(C(=O)c2ccco2)CC1", "differential viability (reversal)": "3.61% (inactive)"}
{"smiles": "Cc1ccccc1CS(=O)(=O)Cc1ccc(C(=O)NCCCN2CCOCC2)o1", "differential viability (reversal)": "3.12% (inactive)"}
{"smiles": "CCOC(=O)c1cccc(NC(=O)Cn2cnc3c2c(=O)n(C)c(=O)n3C)c1", "differential viability (reversal)": "-6.33% (inactive)"}
{"smiles": "O=C(Nc1ccon1)c1csc2c1CCCC2", "differential viability (reversal)": "10.9% (inactive)"}
{"smiles": "CC(C)(C)n1ncc2c(=O)n(CC(=O)NCCc3ccccc3)cnc21", "differential viability (reversal)": "-4.92% (inactive)"}
{"smiles": "Cc1cccc2sc(NC(=O)CN(C)S(=O)(=O)c3cccs3)nc12", "differential viability (reversal)": "-0.425% (inactive)"}
{"smiles": "CCOC(=O)c1cccc(NC(=O)CSc2nnc(C3CCCCC3)n2C)c1", "differential viability (reversal)": "6.58% (inactive)"}
{"smiles": "CCCc1nnc2n1N=C(c1ccc(OC)c(OC)c1)CS2", "differential viability (reversal)": "3.1% (inactive)"}
